Columns and labels:
Assay in all cases: log2 ratio of Biotin-Ahx-Ub-VS probe labelling (fragment/DMSO); higher = less target engagement (more negative = stronger competition), active = hit call of the paper (q ≤ 0.05, log2 ratio ≤ -1)
Conditions in all cases: compound concentration: 200 uM; treatment time: 3 h
[1] = target: T1, USP42 (UniProt Q9H9J4)
T1 sequence (whole entry): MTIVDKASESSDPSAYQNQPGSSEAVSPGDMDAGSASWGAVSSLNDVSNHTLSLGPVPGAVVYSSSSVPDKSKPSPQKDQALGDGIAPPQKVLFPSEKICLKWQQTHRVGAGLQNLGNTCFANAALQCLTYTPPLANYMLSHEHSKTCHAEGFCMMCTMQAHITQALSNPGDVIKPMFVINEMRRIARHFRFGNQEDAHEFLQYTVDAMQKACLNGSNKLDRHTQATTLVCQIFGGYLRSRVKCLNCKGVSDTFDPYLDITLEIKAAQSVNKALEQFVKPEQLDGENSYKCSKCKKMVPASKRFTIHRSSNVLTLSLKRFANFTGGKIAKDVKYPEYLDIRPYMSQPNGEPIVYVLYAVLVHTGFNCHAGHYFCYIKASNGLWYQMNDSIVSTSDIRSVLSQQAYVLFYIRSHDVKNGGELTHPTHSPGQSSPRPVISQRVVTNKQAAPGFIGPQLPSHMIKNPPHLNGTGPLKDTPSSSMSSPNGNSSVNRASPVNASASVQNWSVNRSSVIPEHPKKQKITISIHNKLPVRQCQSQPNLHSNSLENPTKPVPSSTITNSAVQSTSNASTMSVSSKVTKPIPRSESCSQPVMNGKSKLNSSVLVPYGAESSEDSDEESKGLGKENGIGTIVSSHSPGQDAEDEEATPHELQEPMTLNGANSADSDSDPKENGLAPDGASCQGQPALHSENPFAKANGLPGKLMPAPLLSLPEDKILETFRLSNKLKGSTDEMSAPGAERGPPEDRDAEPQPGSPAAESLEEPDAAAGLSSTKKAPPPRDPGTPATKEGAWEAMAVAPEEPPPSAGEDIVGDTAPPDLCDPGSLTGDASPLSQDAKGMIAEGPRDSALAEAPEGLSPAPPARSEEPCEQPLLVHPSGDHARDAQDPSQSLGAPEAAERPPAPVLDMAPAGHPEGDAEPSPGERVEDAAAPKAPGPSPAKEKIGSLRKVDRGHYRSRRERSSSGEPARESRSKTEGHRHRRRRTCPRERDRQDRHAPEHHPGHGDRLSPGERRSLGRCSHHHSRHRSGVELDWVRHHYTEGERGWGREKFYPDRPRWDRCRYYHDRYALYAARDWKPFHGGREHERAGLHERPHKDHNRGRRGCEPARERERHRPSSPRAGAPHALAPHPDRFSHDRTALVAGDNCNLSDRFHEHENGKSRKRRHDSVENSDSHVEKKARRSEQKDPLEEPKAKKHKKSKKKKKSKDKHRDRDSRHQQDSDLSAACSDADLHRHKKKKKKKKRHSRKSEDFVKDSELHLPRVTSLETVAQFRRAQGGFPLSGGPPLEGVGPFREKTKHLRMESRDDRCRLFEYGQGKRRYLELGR
Procedure, shortened: (§1)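 HEK293T lysate (495 µg per sample, in Tris/CHAPS/IGEPAL buffer with protease inhibitors) was treated in triplicate with fragment at 200 µM or with DMSO for 3 h. It was then treated with Biotin-Ahx-Ub-VS (0.5 µM final) for 1 h. Labelled DUBs were NeutrAvidin-enriched, digested with LysC and trypsin, and run by diaPASEF LC-MS/MS. Spectronaut label-free quantities were global-median-normalised. Values are average log2 ratios fragment/DMSO by unpaired t-test, using proteins with ≥2 unique peptides.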

[2] = target: USP46 (UniProt P62068)
Chain of USP46 (P62068 whole entry): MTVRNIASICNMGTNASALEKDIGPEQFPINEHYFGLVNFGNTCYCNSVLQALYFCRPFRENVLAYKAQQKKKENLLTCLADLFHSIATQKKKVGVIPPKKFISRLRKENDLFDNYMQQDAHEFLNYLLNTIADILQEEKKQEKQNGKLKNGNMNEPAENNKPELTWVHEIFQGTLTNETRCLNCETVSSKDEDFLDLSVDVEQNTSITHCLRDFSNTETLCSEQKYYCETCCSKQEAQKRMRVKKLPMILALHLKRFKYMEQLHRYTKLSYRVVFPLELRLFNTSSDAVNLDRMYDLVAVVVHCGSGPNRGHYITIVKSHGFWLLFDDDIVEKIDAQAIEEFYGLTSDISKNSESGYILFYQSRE
Procedure, shortened: as §1

[3] = target: T2, USP47 (UniProt Q96K76)
T2 sequence (whole entry): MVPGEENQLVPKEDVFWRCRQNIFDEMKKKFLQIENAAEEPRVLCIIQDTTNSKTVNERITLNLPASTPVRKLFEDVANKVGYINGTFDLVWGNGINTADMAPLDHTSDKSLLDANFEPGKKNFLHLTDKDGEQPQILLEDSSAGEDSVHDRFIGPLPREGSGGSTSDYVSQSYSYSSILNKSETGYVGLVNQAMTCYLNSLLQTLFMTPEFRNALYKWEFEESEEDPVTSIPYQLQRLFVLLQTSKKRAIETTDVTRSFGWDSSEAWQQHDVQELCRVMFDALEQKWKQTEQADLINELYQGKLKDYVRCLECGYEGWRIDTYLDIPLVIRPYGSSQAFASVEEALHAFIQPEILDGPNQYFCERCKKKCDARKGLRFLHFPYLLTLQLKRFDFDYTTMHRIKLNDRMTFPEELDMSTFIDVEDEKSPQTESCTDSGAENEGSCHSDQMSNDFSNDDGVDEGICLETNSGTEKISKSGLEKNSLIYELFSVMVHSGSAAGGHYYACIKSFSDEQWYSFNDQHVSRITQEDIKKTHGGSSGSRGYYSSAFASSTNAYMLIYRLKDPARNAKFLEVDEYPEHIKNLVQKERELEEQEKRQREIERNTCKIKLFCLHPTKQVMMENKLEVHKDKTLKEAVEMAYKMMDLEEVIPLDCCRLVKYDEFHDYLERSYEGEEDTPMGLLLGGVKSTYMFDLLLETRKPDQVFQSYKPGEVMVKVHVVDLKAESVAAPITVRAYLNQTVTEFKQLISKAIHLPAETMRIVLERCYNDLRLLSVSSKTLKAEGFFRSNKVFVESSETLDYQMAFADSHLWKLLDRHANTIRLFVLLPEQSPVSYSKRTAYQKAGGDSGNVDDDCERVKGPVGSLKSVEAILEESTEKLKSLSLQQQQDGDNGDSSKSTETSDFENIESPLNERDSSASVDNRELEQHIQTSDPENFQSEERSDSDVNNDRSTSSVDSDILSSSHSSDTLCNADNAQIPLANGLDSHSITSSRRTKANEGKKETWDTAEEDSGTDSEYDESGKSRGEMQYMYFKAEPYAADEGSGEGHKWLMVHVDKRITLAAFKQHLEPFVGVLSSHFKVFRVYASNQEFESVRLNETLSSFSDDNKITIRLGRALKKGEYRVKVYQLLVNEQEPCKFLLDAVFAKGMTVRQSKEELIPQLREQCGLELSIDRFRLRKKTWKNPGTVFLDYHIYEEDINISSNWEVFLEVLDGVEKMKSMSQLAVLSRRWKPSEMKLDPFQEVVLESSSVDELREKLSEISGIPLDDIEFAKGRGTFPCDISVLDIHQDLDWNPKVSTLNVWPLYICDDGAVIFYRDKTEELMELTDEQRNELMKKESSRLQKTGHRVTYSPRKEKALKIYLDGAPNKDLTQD
Procedure, shortened: as §1

[4] = target: T3, USP48 (UniProt Q86UV5)
T3 sequence (whole entry): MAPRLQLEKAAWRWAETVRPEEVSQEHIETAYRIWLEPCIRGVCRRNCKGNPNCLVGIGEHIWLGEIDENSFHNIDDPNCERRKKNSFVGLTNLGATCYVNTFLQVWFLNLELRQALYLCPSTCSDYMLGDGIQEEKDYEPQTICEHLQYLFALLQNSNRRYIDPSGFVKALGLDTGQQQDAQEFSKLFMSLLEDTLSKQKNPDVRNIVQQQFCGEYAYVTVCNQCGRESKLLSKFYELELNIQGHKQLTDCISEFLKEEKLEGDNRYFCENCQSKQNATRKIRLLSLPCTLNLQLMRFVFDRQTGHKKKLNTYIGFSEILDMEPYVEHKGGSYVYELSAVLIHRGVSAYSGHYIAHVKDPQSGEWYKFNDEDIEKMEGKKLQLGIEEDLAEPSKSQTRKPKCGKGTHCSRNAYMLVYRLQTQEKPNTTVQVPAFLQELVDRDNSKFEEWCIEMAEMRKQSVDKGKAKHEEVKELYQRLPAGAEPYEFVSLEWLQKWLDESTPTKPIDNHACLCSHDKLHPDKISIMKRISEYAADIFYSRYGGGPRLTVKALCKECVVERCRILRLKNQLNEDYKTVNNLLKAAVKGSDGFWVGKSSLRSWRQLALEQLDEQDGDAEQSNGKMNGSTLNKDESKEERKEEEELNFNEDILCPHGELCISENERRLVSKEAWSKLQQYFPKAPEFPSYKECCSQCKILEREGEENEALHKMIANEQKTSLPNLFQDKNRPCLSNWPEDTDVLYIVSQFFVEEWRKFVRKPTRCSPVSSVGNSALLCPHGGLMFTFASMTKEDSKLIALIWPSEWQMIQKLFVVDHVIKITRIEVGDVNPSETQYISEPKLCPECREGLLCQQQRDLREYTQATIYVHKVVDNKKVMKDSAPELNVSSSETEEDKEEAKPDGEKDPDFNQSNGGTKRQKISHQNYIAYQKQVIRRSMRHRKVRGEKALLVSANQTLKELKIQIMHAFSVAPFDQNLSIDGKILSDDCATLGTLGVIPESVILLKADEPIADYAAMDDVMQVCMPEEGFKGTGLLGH
Procedure, shortened: as §1

[5] = target: T4, USP5 (UniProt P45974)
T4 sequence (whole entry): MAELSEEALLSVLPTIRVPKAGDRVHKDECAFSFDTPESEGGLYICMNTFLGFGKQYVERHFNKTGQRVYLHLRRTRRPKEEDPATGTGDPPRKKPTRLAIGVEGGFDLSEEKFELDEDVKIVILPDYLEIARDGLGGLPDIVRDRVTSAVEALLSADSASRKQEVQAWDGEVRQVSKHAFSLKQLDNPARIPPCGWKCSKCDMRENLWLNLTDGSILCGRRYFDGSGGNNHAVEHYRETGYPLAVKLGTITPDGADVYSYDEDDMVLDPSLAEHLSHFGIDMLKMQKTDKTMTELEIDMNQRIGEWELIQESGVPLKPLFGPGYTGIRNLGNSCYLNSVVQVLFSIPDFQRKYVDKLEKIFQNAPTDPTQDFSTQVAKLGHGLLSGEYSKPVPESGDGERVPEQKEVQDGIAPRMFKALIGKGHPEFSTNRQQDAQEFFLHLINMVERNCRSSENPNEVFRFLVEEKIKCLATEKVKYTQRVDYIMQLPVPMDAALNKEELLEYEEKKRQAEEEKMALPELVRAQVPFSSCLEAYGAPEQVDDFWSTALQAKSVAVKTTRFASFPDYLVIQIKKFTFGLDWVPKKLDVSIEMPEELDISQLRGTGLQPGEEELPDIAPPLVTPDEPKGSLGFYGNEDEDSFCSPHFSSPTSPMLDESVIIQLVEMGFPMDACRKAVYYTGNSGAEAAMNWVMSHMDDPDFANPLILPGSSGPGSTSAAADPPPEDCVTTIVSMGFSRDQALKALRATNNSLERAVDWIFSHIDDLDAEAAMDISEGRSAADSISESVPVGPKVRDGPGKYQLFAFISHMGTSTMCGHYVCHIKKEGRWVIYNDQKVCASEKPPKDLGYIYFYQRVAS
Procedure, shortened: as §1

[6] = target: USP54 (UniProt Q70EL1)
Chain of USP54 (Q70EL1 whole entry): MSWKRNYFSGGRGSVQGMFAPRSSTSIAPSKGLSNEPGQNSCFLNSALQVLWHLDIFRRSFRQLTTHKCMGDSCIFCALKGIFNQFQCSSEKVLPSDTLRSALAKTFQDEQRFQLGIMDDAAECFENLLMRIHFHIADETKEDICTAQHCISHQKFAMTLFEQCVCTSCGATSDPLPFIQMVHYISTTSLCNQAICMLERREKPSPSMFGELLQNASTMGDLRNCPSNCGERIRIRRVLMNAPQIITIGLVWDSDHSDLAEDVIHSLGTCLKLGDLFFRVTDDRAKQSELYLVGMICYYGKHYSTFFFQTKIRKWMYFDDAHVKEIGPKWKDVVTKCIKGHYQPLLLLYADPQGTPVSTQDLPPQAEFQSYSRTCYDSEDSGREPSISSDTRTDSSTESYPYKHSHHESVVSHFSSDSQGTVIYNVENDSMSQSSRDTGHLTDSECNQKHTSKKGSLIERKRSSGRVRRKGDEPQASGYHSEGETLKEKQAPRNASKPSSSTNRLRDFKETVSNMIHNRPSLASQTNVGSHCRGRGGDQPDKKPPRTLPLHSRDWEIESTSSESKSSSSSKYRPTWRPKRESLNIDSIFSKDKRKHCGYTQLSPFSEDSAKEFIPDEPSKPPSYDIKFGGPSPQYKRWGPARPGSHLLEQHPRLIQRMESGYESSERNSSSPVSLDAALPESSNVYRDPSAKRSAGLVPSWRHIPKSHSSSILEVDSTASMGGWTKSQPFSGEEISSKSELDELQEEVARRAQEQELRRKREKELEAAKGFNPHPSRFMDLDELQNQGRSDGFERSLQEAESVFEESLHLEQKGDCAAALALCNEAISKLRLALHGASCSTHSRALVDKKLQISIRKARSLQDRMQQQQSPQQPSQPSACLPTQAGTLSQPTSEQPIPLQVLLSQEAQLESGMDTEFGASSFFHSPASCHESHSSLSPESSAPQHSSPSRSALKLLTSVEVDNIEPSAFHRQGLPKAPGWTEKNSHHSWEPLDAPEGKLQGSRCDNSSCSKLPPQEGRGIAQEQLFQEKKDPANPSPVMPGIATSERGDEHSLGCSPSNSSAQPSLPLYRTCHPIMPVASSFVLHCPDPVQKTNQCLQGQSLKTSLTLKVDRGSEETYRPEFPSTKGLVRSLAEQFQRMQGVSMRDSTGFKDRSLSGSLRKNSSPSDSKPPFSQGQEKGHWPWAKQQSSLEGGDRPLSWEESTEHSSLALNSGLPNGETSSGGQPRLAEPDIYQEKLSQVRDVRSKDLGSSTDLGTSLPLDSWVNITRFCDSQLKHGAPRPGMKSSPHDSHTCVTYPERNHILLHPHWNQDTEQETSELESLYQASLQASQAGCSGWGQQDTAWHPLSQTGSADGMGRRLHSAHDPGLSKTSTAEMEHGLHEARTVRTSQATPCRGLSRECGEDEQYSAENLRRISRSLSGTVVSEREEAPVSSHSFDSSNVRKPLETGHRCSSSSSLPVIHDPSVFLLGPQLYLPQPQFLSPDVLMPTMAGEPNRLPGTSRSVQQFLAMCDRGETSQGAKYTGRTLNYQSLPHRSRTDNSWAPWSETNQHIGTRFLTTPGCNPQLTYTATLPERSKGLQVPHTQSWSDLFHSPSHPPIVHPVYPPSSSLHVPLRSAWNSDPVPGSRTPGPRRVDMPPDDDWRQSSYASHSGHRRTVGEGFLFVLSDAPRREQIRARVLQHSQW
Procedure, shortened: as §1

[7] = target: USP7 (UniProt Q93009)
Chain of USP7 (Q93009 whole entry, looked up): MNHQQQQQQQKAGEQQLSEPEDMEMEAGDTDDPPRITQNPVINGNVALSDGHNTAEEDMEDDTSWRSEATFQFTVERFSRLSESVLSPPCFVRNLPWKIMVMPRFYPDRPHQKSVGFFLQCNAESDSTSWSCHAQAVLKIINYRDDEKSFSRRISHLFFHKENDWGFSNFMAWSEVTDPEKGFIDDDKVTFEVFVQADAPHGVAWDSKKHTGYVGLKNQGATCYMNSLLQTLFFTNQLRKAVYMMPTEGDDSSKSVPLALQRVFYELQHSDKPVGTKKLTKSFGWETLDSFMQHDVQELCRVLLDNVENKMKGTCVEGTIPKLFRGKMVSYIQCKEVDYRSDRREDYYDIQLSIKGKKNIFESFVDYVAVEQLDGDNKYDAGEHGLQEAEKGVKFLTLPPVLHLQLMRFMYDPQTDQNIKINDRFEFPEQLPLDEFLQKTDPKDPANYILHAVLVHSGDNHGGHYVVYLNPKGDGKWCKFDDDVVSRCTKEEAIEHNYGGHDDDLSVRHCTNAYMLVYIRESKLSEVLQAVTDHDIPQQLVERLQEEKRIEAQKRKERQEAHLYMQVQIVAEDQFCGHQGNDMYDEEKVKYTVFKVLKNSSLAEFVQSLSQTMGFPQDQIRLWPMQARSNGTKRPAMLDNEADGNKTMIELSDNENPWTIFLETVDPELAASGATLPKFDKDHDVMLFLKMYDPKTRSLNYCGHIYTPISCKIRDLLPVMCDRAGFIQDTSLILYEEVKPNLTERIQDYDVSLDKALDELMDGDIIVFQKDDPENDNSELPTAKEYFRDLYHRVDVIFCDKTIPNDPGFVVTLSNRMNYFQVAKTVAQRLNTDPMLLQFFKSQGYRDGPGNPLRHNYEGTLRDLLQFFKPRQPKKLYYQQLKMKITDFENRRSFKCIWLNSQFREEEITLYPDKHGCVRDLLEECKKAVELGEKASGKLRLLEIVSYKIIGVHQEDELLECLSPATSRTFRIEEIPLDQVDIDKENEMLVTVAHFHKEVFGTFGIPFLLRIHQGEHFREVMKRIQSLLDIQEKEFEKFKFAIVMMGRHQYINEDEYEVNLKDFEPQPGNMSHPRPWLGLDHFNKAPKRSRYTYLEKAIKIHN
Procedure, shortened: as §1

[8] = target: T5, USP8 (UniProt P40818)
T5 sequence (whole entry): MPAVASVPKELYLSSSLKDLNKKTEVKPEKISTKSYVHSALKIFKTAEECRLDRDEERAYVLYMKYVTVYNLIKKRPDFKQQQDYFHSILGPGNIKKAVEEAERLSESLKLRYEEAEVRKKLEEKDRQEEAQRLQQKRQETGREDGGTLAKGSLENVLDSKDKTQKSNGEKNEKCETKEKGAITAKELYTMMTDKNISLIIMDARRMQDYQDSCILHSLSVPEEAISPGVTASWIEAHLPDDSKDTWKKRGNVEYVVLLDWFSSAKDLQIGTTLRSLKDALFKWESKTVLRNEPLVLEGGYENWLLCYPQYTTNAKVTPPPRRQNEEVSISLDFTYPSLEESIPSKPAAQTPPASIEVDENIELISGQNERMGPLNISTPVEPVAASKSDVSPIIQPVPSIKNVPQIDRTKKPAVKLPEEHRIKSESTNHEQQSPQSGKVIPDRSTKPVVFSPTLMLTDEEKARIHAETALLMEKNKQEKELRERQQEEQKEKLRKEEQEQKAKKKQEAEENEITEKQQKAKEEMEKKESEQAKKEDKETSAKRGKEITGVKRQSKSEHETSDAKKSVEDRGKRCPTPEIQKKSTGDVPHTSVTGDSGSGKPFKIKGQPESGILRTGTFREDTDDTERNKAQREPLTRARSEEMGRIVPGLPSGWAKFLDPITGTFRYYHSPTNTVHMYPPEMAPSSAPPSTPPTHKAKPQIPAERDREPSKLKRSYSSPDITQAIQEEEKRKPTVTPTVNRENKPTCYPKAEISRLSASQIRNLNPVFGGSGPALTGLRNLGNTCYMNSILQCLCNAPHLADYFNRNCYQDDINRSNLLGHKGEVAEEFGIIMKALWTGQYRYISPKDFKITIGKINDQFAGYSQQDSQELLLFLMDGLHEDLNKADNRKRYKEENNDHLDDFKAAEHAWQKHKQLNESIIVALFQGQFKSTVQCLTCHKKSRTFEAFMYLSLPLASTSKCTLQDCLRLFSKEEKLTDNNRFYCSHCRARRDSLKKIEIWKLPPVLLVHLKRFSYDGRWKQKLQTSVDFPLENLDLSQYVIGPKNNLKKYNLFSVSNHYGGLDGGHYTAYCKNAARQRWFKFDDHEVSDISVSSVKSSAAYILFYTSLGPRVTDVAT
Procedure, shortened: as §1

Measured: log2 ratio of Biotin-Ahx-Ub-VS probe labelling

O=C(CCl)NC1CCS(=O)(=O)c2ccccc21 (stereo not drawn)
inactive: [1] -0.57 | [2] -0.0772 | [3] -0.498 | [4] -0.471 | [5] -0.0632 | [6] 0.689 | [7] -0.288 | [8] -0.538
